High-throughput results from PubChem.
An excerpt weighted towards active compounds, which were near 8% of everything screened.
HT1080NT lethal – kills 2HG-producing HT-1080-NT fibrosarcoma cells | HT-1080-NT fibrosarcoma viability, CellTiter-Glo ATP luminescence, 48 h | Potency, µM (titrated, usually from 46.1 µM), most hits filed as cytotoxic | 360,000 tested, 1.6% active | AID 686970;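 note: NT is the 2HG producing partner of a matched IDH1 knockdown line; nearly all actives have a fitted effect of over 55% in size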
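Fibrosarcoma NT cells, 750 per well in 5% FBS RPMI, were exposed to compound for 48 hours. Viability: CellTiter-Glo luminescence.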
KB-3-1 tox – kills parental KB-3-1 adenocarcinoma cells; KB-3-1 viability, CellTiter-Glo ATP luminescence, 72 h; Potency, µM (titrated, usually from 46.1 µM), hits mostly cytotoxic; 400,000 tested, 1.4% active; note: nearly all actives have a fitted effect of over 60% in size
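Cells are dispensed, compounds pinned in, plates held at 37 °C for 72 h, then CellTiter-Glo is added and luminescence read after 10 minutes. Cell line: parental KB-3-1 in phenol-red-free DMEM, 10% FBS.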
MCF10A rerep – DNA re-replication induction in MCF 10a cells | MCF 10A DNA re-replication, Hoechst nuclear intensity, 48 h | Potency, µM (highest dose often 46.1 µM), actives largely listed as activators | 350,000 tested, 2.9% active; note: nearly all actives have a fitted effect of over 50% in size
KB-V1 MDR tox – KB-V1 MDR subline cytotoxicity. 400,000 tested, 3.4% active. KB-V1 MDR cells viability, CellTiter-Glo, 72 h. Potency, µM (titrated, usually from 46.1 µM), hits mostly cytotoxic; note: nearly all actives have a fitted effect of over 60% in size
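Potencies derive from concentration-effect curves fitted to normalized luminescence (CellTiter-Glo) of KB-V1 cells treated for 72 h at 37 degrees C in phenol-red-free DMEM containing 10% FBS.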
SW480 rerep – inducers of DNA re-replication in SW480 colon cancer cells; Potency, µM (top dose mostly 46.1 µM), usual class: activators; SW480 DNA re-replication, Hoechst DNA content imaging, 48 h; 340,000 tested, 1.8% active; note: nearly all actives have a fitted effect of over 55% in size
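Treated cells incubate 48 hr (37 C, 5% CO2), are stained 40 min with Hoechst, and nuclear fluorescence is enumerated; a rise in nuclei with high DNA signal marks re-replication.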
HT1080 IDH1KD tx – toxicity to HT-1080 IDH1 knockdown cells (counter line). 360,000 tested, 2% active. Potency, µM (series often up to 46.1 µM), actives largely listed as cytotoxic. HT-1080 IDH1 knockdown viability, ATP luminescence, 48 h
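Using the IDH1-knockdown HT-1080 line run in the same batch and compound series as the NT line, viability after 48 h at 37 °C was determined by CellTiter-Glo luminescence and expressed as % activity.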
A number is an active result; . = inactive; ? = inconclusive; / = not tested or not shown; [ ] = another dose, or the depositor's remark. Calls come from the whole dose curve; as a rule, active = well fitted curve in the direction sought with a large enough effect; inconclusive = small, poorly fitted or top-dose-only effect, or another doubt; inactive = no such curve, though single readings can be large; an effect the other way counts as inactive or inconclusive.

SMILES	HT1080NT lethal	KB-3-1 tox	MCF10A rerep	KB-V1 MDR tox	SW480 rerep	HT1080 IDH1KD tx
COc1ccc(N=C2NC(=O)/C(=C/c3ccc(O)c(OC)c3)S2)cc1	.	?	?	?	23.1µM	.
CCN(C1CCCCC1)S(=O)(=O)c1ccc(S(=O)(=O)NCCc2ccncc2)cc1	.	.	?	20.6µM	.	.
O=C(C1CCCCC1)N1C[C@@H](O)[C@H](n2cc(-c3ccc(F)cc3)nn2)C[C@@H]1c1ccccc1	?	18µM	/	.	/	?
CC1CCCC(NC(=O)CNC(=S)N(Cc2ccccc2)Cc2cccs2)C1C (stereo unspecified)	?	.	13µM	?	?	?
CCN(Cc1ccccc1)C(c1ccc(C(F)(F)F)cc1)c1nnnn1C(C)(C)C (stereo unspecified)	.	16µM	?	21µM	.[9.22 µM]	.
COc1ccc(Nc2cc3n(c(=O)n2)CCc2cc(OC)c(OC)cc2-3)c(C)c1	.	.	.	.	.	.
O=c1[nH]c(-c2ccc(O)cc2)nc2scc(-c3cccs3)c12	.	.	7.3µM	.	.	.
CC(=O)Nc1ccc(S(=O)(=O)NCCCc2ccccc2)cc1	.	.	.	.	.	.
COc1cc(C2c3cc4c(cc3C(O[C@@H]3OC5COC(c6cccs6)OC5C(O)C3O)C3COC(=O)C23)OCO4)cc(OC)c1O (stereo partly specified)	/	/	?	/	.	/
COc1ccccc1-c1csc2ncnc(Sc3nnnn3C)c12	/	?	.	.	?	/
COc1ccc(-c2nnn3c2nc(NCc2ccccc2)c2ccccc23)cc1	.	.	1.64µM	.	?	.
CC1CC(C)(C)NC(=S)N1CC(=O)N(C)Cc1ccccc1 (stereo unspecified)	.	.	.	.	.	.
COc1ccc(C(=O)NC(=C(Cl)Cl)S(=O)(=O)c2ccc(C)cc2)cc1	?	?	10µM	?	13µM	?
COc1ccc(Cl)cc1S(=O)(=O)N(C)CC(=O)NCc1ccccn1	.	.	.	.	.	.
Cc1nc2ccccn2c1C(=O)N/N=C/c1cc(C)n(-c2ccc(Br)cc2)c1C	.	21µM	?	?	.	.
Cc1c(C(=O)Nc2cccc(Cl)c2)oc2ccc(S(=O)(=O)N3CCCCCC3)cc12	/	.	/	.	/	/
COc1cc(C(=O)Nc2cc(C(F)(F)F)ccc2Cl)cc(OC)c1OC	.	.	.	21µM	.	.
CCOC(=O)[C@]12CCCC=C1N(Cc1ccco1)C(=O)[C@H](CC(=O)N1CCC(c3ccccc3)CC1)C2	.	.	/	.	/	.
CCOC(=O)c1sc(NC(=O)c2ccncc2)c(C#N)c1C	?	4.1µM	.	2.6µM	.	.
CC(C)c1ccc(NC(=O)[C@H](Cc2c[nH]c3ccccc23)NC(=O)[C@@H]2Cc3ccccc3CN2)cc1	.	?	21µM	.	?	.
O=C(N/N=C/c1ccccn1)c1ccc(Cl)cc1	.	.	?	.	4.11µM	?
CCOc1cccc(C(=O)Nc2cccc(-c3nnc(-c4ccccc4)o3)c2)c1	.	.	?	.	?	.
COc1cc(O)c(NC(C)=O)c2nonc12	.	.	.	.	.	.[9.24 µM]
Cc1cccc(N(CC(=O)Nc2ccccc2-c2ccccc2)S(=O)(=O)c2ccccc2)c1C	.	?	.	21µM	/	.
CCOc1ccccc1CNC(=O)c1cn(C)c(=O)c2c1c1ccccc1n2C	.	.	.	.	.	.
SMILES	HT1080NT lethal	KB-3-1 tox	MCF10A rerep	KB-V1 MDR tox	SW480 rerep	HT1080 IDH1KD tx
Cc1cccc2c1Sc1ccc(Cl)cc1CC2N1CCNCC1 (stereo unspecified)	23µM	?	12µM	?	.	?
O=C1c2ccccc2C(=O)N1c1ccc(S(=O)(=O)N2CCCCC2)cc1	.	.	.	.	.	.
C/C(=N\OCC(=O)Nc1ccccc1Br)c1cccs1	.	.	?	.	0.15µM	.
Nc1ccn(Cc2cccc(F)c2)n1	.	.	.	.	.	.
O=C(NC(=S)N1CCOCC1)c1ccc([N+](=O)[O-])cc1	.	.	.	.	0.65µM	.
O=C(Nc1ccc(S(=O)(=O)N2CCCC2)cc1)c1ccc([N+](=O)[O-])cc1	.	.	.	.	.	.
C=CCn1c(=O)c(C(=O)NCCc2ccccc2)c(O)c2ccccc21	.	.	.	21µM	.	.
COc1ccc(CNC(=O)C2(C)Cc3c(-c4ccc5c(c4)OCO5)ccnc3O2)cc1OC (stereo unspecified)	.	.	/	.	/	?
O=c1cc(-c2ccccc2)oc2cccc(O)c12	.	.	.	.	.	.
